Assay outcomes from PubChem.
Giardia FBPA inh = blocks Giardia fructose-bisphosphate aldolase activity; 290,000 tested, 0.71% active; Potency, µM (highest dose often 59.6 µM), inactives show top-dose activity, negative = inhibition, most hits filed as inhibitors; A8B2U2; purified Giardia FBPA; note: nearly all actives have a fitted effect of over 55% in size
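40 nM FBPA preincubated 10 min at RT with compound (up to 57.5 uM final), then substrate plus GAPDH/TPI/NAD/arsenate coupling and diaphorase/resazurin added. Fluorescence read after 20 min at RT, 525/598 nm.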
TbPYK inhibitor = blocks Trypanosoma brucei pyruvate kinase | Potency, µM (top dose mostly 76.8 µM), for the others: at the highest dose activity, negative = inhibition, hits mostly inhibitors | TbPYK enzyme, Kinase-Glo Plus ATP luminescence, 45 min | 410,000 tested, 0.12% active; note: nearly all actives have a fitted effect of over 50% in size
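Luminescence from Kinase-Glo Plus, added after a 45-minute room-temperature reaction, served as the end-point read-out. The enzyme and substrate were preincubated with compound before ADP (130 uM final) initiated turnover. Concentration-effect curves came from normalized qHTS data.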
LmPK inhibitor = LmPK (Leishmania mexicana) enzyme inhibition. Potency, µM (highest dose often 57.5 µM), inactives show top-dose activity change, negative = inhibition, actives largely listed as inhibitors. purified LmPK, Kinase-Glo ATP luminescence, 1 h. AID 1721. Q27686. 290,000 tested, 0.37% active
Target sequence (Q27686 whole entry, looked up): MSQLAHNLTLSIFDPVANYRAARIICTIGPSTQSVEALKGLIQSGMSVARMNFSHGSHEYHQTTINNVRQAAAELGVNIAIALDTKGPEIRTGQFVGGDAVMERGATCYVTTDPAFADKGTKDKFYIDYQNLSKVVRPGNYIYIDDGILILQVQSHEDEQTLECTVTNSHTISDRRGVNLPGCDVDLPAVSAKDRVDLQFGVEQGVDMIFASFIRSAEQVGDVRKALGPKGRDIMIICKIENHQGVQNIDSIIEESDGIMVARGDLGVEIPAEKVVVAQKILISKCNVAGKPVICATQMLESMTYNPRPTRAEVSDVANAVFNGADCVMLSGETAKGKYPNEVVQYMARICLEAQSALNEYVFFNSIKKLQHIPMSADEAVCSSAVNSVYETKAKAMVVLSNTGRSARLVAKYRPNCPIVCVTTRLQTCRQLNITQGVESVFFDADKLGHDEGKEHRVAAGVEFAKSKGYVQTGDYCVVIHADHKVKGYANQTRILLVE
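ATP generated from ADP (0.1 mM) and PEP (0.5 mM) by 0.1 nM LmPK over 1 h at room temperature (pH 7.2 imidazole buffer) was detected by coupled luciferase luminescence. Values were normalized to uninhibited and no-enzyme wells.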
RE007 growth inh = less growth of the S. pombe RE007 Vpr strain | S. pombe RE007 Vpr strain, BacTiter-Glo ATP luminescence, 24 h | Potency, µM (top dose mostly 92.2 µM), without a hit: top-dose activity change, negative = less growth, actives largely listed as inhibitors | 360,000 tested, 0.21% active | AID 651644; active = well fitted falling curve with a large enough effect; inconclusive = small, poorly fitted or top-dose-only effect; inactive = no such curve, though single readings can be large or run the other way; note: nearly all actives have a fitted effect of over 50% in size
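Fission yeast RE007 carrying one integrated HIV-1 vpr copy, seeded at OD 0.01 in PMG+AL medium with 23 nL pinned compound. Grown 24 h at 30 degrees; viability read by BacTiter-Glo luminescence after 5 min.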
Starred values were filed as active, the others as inactive; ! = not active in a repeat; [ ] = another dose, or the depositor's remark. Hits are enriched below; roughly 0.95% of the tested compounds scored in any of these assays. Unless noted, calls come from the whole dose curve; as a rule, active = well fitted curve in the direction sought with a large enough effect; inconclusive = small, poorly fitted or top-dose-only effect, or another doubt; inactive = no such curve, though single readings can be large; an effect the other way counts as inactive or inconclusive. % is set by controls: 0 for no effect and ±100 for the full control effect; potency is the fitted concentration of half-maximal effect.

What do the screens show for `C=CCN=c1scc(-c2ccco2)n1/N=C/c1ccc(O)c(O)c1O`?
Giardia FBPA inh: 22µM*; TbPYK inhibitor: inconclusive; LmPK inhibitor: -3%; RE007 growth inh: -19%

What do the screens show for `O=C1[C@H]2CCn3c(=O)n(-c4ccccc4)c(=O)n3[C@H]2[C@H](O)[C@H]2O[C@@H]12`?
Giardia FBPA inh: 0%[12.9 µM]

What do the screens show for `Nc1nc2ccccc2n1C(=O)c1ccc(F)cc1`?
Giardia FBPA inh: -13%; TbPYK inhibitor: -10%; LmPK inhibitor: 25µM*; RE007 growth inh: -13%

What do the screens show for `COC(=O)CCCCCn1c(-c2ccccc2)cn2c3c(=O)n(C)c(=O)n(C)c3nc12`?
TbPYK inhibitor: 5%

What do the screens show for `CC(=NNC(=S)N1CC2CCC(CC2)C1)c1nccs1`?
TbPYK inhibitor: inconclusive; RE007 growth inh: 32µM*

Results for CCCNC(=O)c1nnsc1S(=O)(=O)c1ccc(Cl)cc1 ?
Giardia FBPA inh: -1%; TbPYK inhibitor: 3%; LmPK inhibitor: 0%; RE007 growth inh: 11µM*

Results for COc1ccc(C2=NO[C@@H]3C(=O)N(c4ccc5c(c4)OCCO5)C(=O)[C@H]23)cc1OC ?
Giardia FBPA inh: -30%; TbPYK inhibitor: 2%; LmPK inhibitor: -9%; RE007 growth inh: 4%

Results for COc1ccc(-c2nc3ccc(C4=C(C)CC(=O)NN4)cc3[nH]2)cc1 ?
TbPYK inhibitor: 3%

What do the screens show for `Cc1cc(=O)n(CC(=O)O)c2ccccc12`?
Giardia FBPA inh: 1%; TbPYK inhibitor: -1%; LmPK inhibitor: 1%; RE007 growth inh: 5%

What do the screens show for `Oc1ccc(NCc2ccccc2OCc2ccccc2F)cc1`?
Giardia FBPA inh: 13µM*; TbPYK inhibitor: inconclusive; LmPK inhibitor: 1%; RE007 growth inh: -27%

What do the screens show for `CCOC(=O)c1ccc(N2C(=O)CC(N(C)CCc3ccc(OC)c(OC)c3)C2=O)cc1` (stereo unspecified)?
Giardia FBPA inh: -6%; TbPYK inhibitor: -5%; LmPK inhibitor: 9%; RE007 growth inh: 4µM*

What do the screens show for `COc1ccc(NC(=S)N2CCC(c3ccc(C)cc3)C2)cc1` (stereo unspecified)?
Giardia FBPA inh: 7%; TbPYK inhibitor: -17%; LmPK inhibitor: -3%; RE007 growth inh: 17%

Results for CC(=O)C1=C(C)OC(N)=C(C#N)C1c1cccc2ccccc12 (stereo unspecified) ?
Giardia FBPA inh: 20µM*; TbPYK inhibitor: -1%; LmPK inhibitor: 1%; RE007 growth inh: -2%

What do the screens show for `Cc1cccc(NC(=O)c2ccoc2C)n1`?
Giardia FBPA inh: 5%; TbPYK inhibitor: -8%; LmPK inhibitor: inconclusive; RE007 growth inh: -21%

How did O=C(Nc1cccc(Br)c1)N1CCN2CCCCC2C1 (stereo unspecified) do in these assays?
TbPYK inhibitor: 1%

How did COc1ccc(C(=O)Nc2ccccc2C(=O)NCc2cccnc2)cc1OC do in these assays?
Giardia FBPA inh: 7%; TbPYK inhibitor: 2%; LmPK inhibitor: 0%; RE007 growth inh: 5%

What do the screens show for `COc1ccc(NC2CCN(C3CC(=O)N(c4ccc(F)c(Cl)c4)C3=O)CC2)cc1` (stereo unspecified)?
Giardia FBPA inh: -25%; TbPYK inhibitor: -12%; LmPK inhibitor: 3%; RE007 growth inh: 6.3µM*

How did COC(=O)C(NS(N)(=O)=O)C(C)C (stereo unspecified) do in these assays?
Giardia FBPA inh: 4%

How did CSCC[C@H](NC(=O)[C@H](Cc1c[nH]c2ccccc12)NC(=O)CNC(=O)[C@H](Cc1ccc(O)cc1)NC(=O)[C@H](C)NC(=O)[C@H](CCC(=O)O)NC(=O)[C@H](CCC(=O)O)NC(=O)[C@H](CCC(=O)O)NC(=O)[C@H](CCC(=O)O)NC(=O)[C@H](CCC(=O)O)NC(=O)[C@H](CC(C)C)NC(=O)[C@H](Cc1c[nH]c2ccccc12)NC(=O)[C@@H]1CCCN1C(=O)CNC(=O)[C@@H]1CCC(=O)N1)C(=O)N[C@@H](CC(=O)O)C(=O)N[C@@H](Cc1ccccc1)C(=O)NCC(=O)O do in these assays?
Giardia FBPA inh: -1%

What do the screens show for `CN(C)c1ccc(/C=C/C=C2/SC(=S)N(c3ccccc3)C2=O)cc1`?
Giardia FBPA inh: -9%; TbPYK inhibitor: inconclusive; LmPK inhibitor: 13µM*; RE007 growth inh: -19%

What do the screens show for `Cc1nnc(N/N=C/c2ccco2)n1N`?
Giardia FBPA inh: 20µM*; TbPYK inhibitor: -2%; LmPK inhibitor: -2%; RE007 growth inh: -9%

Results for c1cnc2cc3c(cc2n1)C1CNCC3C1 ?
TbPYK inhibitor: 0%[157 µM]

What do the screens show for `O=[N+]([O-])c1cccc(/C=N/Nc2nccnc2Cl)c1`?
Giardia FBPA inh: -25%; TbPYK inhibitor: -19%; LmPK inhibitor: 14µM*; RE007 growth inh: -14%

How did CN(C)c1ccc(CNC(=O)CCCN2C(=O)c3cccnc3Oc3ccc(Cl)cc32)cc1 do in these assays?
TbPYK inhibitor: 0%[15.4 µM]

Results for Cc1ccccc1-c1ccc2ncnc(NCc3cccnc3)c2c1 ?
Giardia FBPA inh: 3%

What do the screens show for `Nc1ccc2nc(-c3ccccn3)[nH]c2c1`?
Giardia FBPA inh: -17%; TbPYK inhibitor: -14%; LmPK inhibitor: 20µM*; RE007 growth inh: -18%

Results for C=N[C@H](C(=O)N[C@@H]1C(=O)N2[C@@H]1SC(C)(C)[C@@H]2C(=O)O)c1ccccc1 ?
Giardia FBPA inh: -9%[21.7 µM]

Results for Fc1ccc(-n2nnc(-c3cccnc3Cl)n2)cc1 ?
Giardia FBPA inh: 8%; TbPYK inhibitor: -1%; LmPK inhibitor: -26%; RE007 growth inh: -24%

What do the screens show for `COc1cc(/C=C2\CC/C(=C\c3cc(OC)c(O)c(OC)c3)C2=O)cc(OC)c1O`?
Giardia FBPA inh: 1.6µM*; TbPYK inhibitor: inconclusive; LmPK inhibitor: 0%; RE007 growth inh: 5%

How did CCN1/C(=N\N)c2cccc3cccc1c23 do in these assays?
Giardia FBPA inh: 10µM*; TbPYK inhibitor: -24%; LmPK inhibitor: -12%; RE007 growth inh: -22%

Results for COC(=O)[C@@H]1CCCN1C(=O)[C@@H](C)CO ?
Giardia FBPA inh: -1%[12.9 µM]

Results for CCOc1ccccc1-c1nnc2n1N=C(c1cc(OC)cc(OC)c1)CS2 ?
Giardia FBPA inh: -1%

Results for Nc1nc2ccccc2n1C(=O)c1ccccc1 ?
Giardia FBPA inh: -27%; TbPYK inhibitor: inconclusive; LmPK inhibitor: 6.3µM*; RE007 growth inh: inconclusive

How did NC(=S)NNc1cc(Cl)cc(Cl)c1 do in these assays?
Giardia FBPA inh: inconclusive; TbPYK inhibitor: 1%; LmPK inhibitor: -4%; RE007 growth inh: 8.9µM*

What do the screens show for `CCN(CC)c1ccc(C(=C2C=CC(=[N+](CC)CC)C=C2)c2ccccc2)cc1`?
Giardia FBPA inh: 18µM*; TbPYK inhibitor: inconclusive; RE007 growth inh: 4.5µM*

What do the screens show for `CC(C)N=c1scc(-c2ccco2)n1/N=C/c1ccc(O)c(O)c1`?
Giardia FBPA inh: -19%; TbPYK inhibitor: -19%; LmPK inhibitor: 2%; RE007 growth inh: inconclusive

What do the screens show for `Cc1nc2ccccc2c(=O)n1/N=C/c1ccc(O)c(O)c1O`?
Giardia FBPA inh: 7.1µM*; TbPYK inhibitor: -26%; LmPK inhibitor: 3%

How did O=C(O)c1cc(-c2ccco2)nc2ccc(Br)cc12 do in these assays?
Giardia FBPA inh: -27%; TbPYK inhibitor: 18µM*!; LmPK inhibitor: 3%; RE007 growth inh: -30%

What do the screens show for `CCCSC1=N/C(=C\c2ccc([N+](=O)[O-])o2)C(=O)S1`?
Giardia FBPA inh: inconclusive; TbPYK inhibitor: inconclusive; LmPK inhibitor: -8%; RE007 growth inh: inconclusive

What do the screens show for `CCOC(=O)C1=C(Cc2ccc(C)cc2)C(=O)c2ccccc2C1=O`?
Giardia FBPA inh: 4µM*; LmPK inhibitor: -20%

How did Cc1nn(-c2ccccn2)c2c1-c1nc(N)ncc1CC2 do in these assays?
Giardia FBPA inh: 16µM*; TbPYK inhibitor: 4%; LmPK inhibitor: 0%; RE007 growth inh: 4%

Results for CCN(c1ccccc1)S(=O)(=O)c1ccc(Cl)c(NC(=O)COC(=O)c2cc(O)c3ccccc3c2O)c1 ?
Giardia FBPA inh: 5µM*; LmPK inhibitor: -4%

How did COc1ccc(C(=O)CCN2CCc3cc(OC)c(OC)cc3C2)cc1 do in these assays?
Giardia FBPA inh: -5%; TbPYK inhibitor: -9%; LmPK inhibitor: 0%; RE007 growth inh: 25µM*

Results for CCOC(=O)c1ccc(N2C(=O)CC(N3CCOCC3)C2=O)cc1 (stereo unspecified) ?
Giardia FBPA inh: 3%; TbPYK inhibitor: 4%; LmPK inhibitor: -4%; RE007 growth inh: 35µM*
